We go through six sequences from publication PMC11006913.

Holding throughout (assay): PBM; 200 nM protein, PBS
Holding throughout (settings): dsDNA, one strand shown

The target of test [1] is T1, SIX6 (Homo sapiens, UniProt O95475 114-200, L167I).
T1 sequence: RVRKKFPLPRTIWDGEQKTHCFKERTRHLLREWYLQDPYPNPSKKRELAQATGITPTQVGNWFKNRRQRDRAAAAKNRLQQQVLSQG

Test [2] addresses T2, SIX6 (Homo sapiens, UniProt O95475 114-200, L143V).
T2 sequence: T1 sequence with L30V, I54L

Test [3] concerns the target T3, SIX6 (Homo sapiens, UniProt O95475 114-200, H141N).
T3 sequence: T1 sequence with H28N, I54L

Test [4] concerns the target T4, SIX6 (Homo sapiens, UniProt O95475 114-200, T165P).
T4 sequence: T1 sequence with T52P, I54L

Test [5] addresses T5, SIX6 (Homo sapiens, UniProt O95475 114-200, L167M).
T5 sequence: T1 sequence with I54M

The target in test [6] is T6, SIX6 (Homo sapiens, UniProt O95475 114-200, L143M).
T6 sequence: T1 sequence with L30M, I54L

The target of test [7] is T7, SIX6 (Homo sapiens, UniProt O95475 114-200, L143I).
T7 sequence: T1 sequence with L30I, I54L

For test [8], the target named is T8, SIX6 (Homo sapiens, UniProt O95475 114-200, T165G).
T8 sequence: T1 sequence with T52G, I54L

For test [9], the target named is T9, SIX6 (Homo sapiens, UniProt O95475 114-200, T139Q).
T9 sequence: T1 sequence with T26Q, I54L

In test [10] the target is T10, SIX6 (Homo sapiens, UniProt O95475 114-200, T165A).
T10 sequence: T1 sequence with T52A, I54L

Test [11] has as its target T11, SIX6 (Homo sapiens, UniProt O95475 114-200, L167V).
T11 sequence: T1 sequence with I54V

In test [12] the target is T12, SIX6 (Homo sapiens, UniProt O95475 114-200).
T12 sequence: T1 sequence with I54L

In test [13] the target is T13, SIX6 (Homo sapiens, UniProt O95475 114-200, T165I).
T13 sequence: T1 sequence with T52I, I54L

Changes are numbered by the printed parent chain.

ATACGATA: the binding signal is 11.1 upbm affinity estimate (log intensity, higher = more binding, comparable within an allelic series) in the test with SIX6 [1]; 10.4 upbm affinity estimate (log intensity, higher = more binding, comparable within an allelic series) with SIX6 [2]; 11 upbm affinity estimate (log intensity, higher = more binding, comparable within an allelic series) with SIX6 [3]; 9.94 upbm affinity estimate (log intensity, higher = more binding, comparable within an allelic series) in the test with SIX6 [4]; 10.6 upbm affinity estimate (log intensity, higher = more binding, comparable within an allelic series) with SIX6 [5]; 10.9 upbm affinity estimate (log intensity, higher = more binding, comparable within an allelic series) with SIX6 [6]. Also, the binding signal with SIX6 [7] was 10.4 upbm affinity estimate (log intensity, higher = more binding, comparable within an allelic series); with SIX6 [8], 11.2 upbm affinity estimate (log intensity, higher = more binding, comparable within an allelic series); in the test with SIX6 [9] it was 11.2 upbm affinity estimate (log intensity, higher = more binding, comparable within an allelic series); with SIX6 [10], 11 upbm affinity estimate (log intensity, higher = more binding, comparable within an allelic series); in the test with SIX6 [11], 10.9 upbm affinity estimate (log intensity, higher = more binding, comparable within an allelic series); with SIX6 [12], 10.9 upbm affinity estimate (log intensity, higher = more binding, comparable within an allelic series). The binding signal with SIX6 [13] is 10.8 upbm affinity estimate (log intensity, higher = more binding, comparable within an allelic series).

As for AGGTATCA, the binding signal in the test with SIX6 [1] is 11.7 upbm affinity estimate (log intensity, higher = more binding, comparable within an allelic series); with SIX6 [2], 10.6 upbm affinity estimate (log intensity, higher = more binding, comparable within an allelic series); with SIX6 [3], 11.8 upbm affinity estimate (log intensity, higher = more binding, comparable within an allelic series); in the test with SIX6 [4] it was 9.9 upbm affinity estimate (log intensity, higher = more binding, comparable within an allelic series); in the test with SIX6 [5], 11 upbm affinity estimate (log intensity, higher = more binding, comparable within an allelic series); in the test with SIX6 [6] it was 11.4 upbm affinity estimate (log intensity, higher = more binding, comparable within an allelic series). Moreover, the binding signal with SIX6 [7] is 10.7 upbm affinity estimate (log intensity, higher = more binding, comparable within an allelic series); with SIX6 [8], 11.8 upbm affinity estimate (log intensity, higher = more binding, comparable within an allelic series); with SIX6 [9], 11.6 upbm affinity estimate (log intensity, higher = more binding, comparable within an allelic series); in the test with SIX6 [10], 11.7 upbm affinity estimate (log intensity, higher = more binding, comparable within an allelic series); with SIX6 [11], 11.5 upbm affinity estimate (log intensity, higher = more binding, comparable within an allelic series); with SIX6 [12], 11.4 upbm affinity estimate (log intensity, higher = more binding, comparable within an allelic series). The binding signal with SIX6 [13] was 11.5 upbm affinity estimate (log intensity, higher = more binding, comparable within an allelic series).

For CCAGTGCG, the binding signal with SIX6 [1] is 8.98 upbm affinity estimate (log intensity, higher = more binding, comparable within an allelic series); with SIX6 [2] it was 8.96 upbm affinity estimate (log intensity, higher = more binding, comparable within an allelic series); in the test with SIX6 [3], 9 upbm affinity estimate (log intensity, higher = more binding, comparable within an allelic series); with SIX6 [4], 9.02 upbm affinity estimate (log intensity, higher = more binding, comparable within an allelic series); with SIX6 [5], 8.94 upbm affinity estimate (log intensity, higher = more binding, comparable within an allelic series); with SIX6 [6], 8.99 upbm affinity estimate (log intensity, higher = more binding, comparable within an allelic series). The binding signal with SIX6 [7] is 9.05 upbm affinity estimate (log intensity, higher = more binding, comparable within an allelic series); with SIX6 [8], 9.12 upbm affinity estimate (log intensity, higher = more binding, comparable within an allelic series); with SIX6 [9] it was 9.15 upbm affinity estimate (log intensity, higher = more binding, comparable within an allelic series); with SIX6 [10], 9.01 upbm affinity estimate (log intensity, higher = more binding, comparable within an allelic series); with SIX6 [11] it was 9.07 upbm affinity estimate (log intensity, higher = more binding, comparable within an allelic series); in the test with SIX6 [12], 9.01 upbm affinity estimate (log intensity, higher = more binding, comparable within an allelic series). For the same sequence, the binding signal in the test with SIX6 [13] is 8.95 upbm affinity estimate (log intensity, higher = more binding, comparable within an allelic series).

With ACGATACC, the binding signal in the test with SIX6 [1] was 11.2 upbm affinity estimate (log intensity, higher = more binding, comparable within an allelic series); with SIX6 [2], 10.3 upbm affinity estimate (log intensity, higher = more binding, comparable within an allelic series); with SIX6 [3], 11.1 upbm affinity estimate (log intensity, higher = more binding, comparable within an allelic series); with SIX6 [4], 9.65 upbm affinity estimate (log intensity, higher = more binding, comparable within an allelic series); with SIX6 [5] it was 10.6 upbm affinity estimate (log intensity, higher = more binding, comparable within an allelic series); with SIX6 [6] it was 11 upbm affinity estimate (log intensity, higher = more binding, comparable within an allelic series). Also, the binding signal was 10.4 upbm affinity estimate (log intensity, higher = more binding, comparable within an allelic series) in the test with SIX6 [7]; 11.3 upbm affinity estimate (log intensity, higher = more binding, comparable within an allelic series) with SIX6 [8]; 11.4 upbm affinity estimate (log intensity, higher = more binding, comparable within an allelic series) in the test with SIX6 [9]; 11.1 upbm affinity estimate (log intensity, higher = more binding, comparable within an allelic series) with SIX6 [10]; 10.9 upbm affinity estimate (log intensity, higher = more binding, comparable within an allelic series) with SIX6 [11]; 11.1 upbm affinity estimate (log intensity, higher = more binding, comparable within an allelic series) with SIX6 [12]. For the same sequence, the binding signal with SIX6 [13] is 11 upbm affinity estimate (log intensity, higher = more binding, comparable within an allelic series).

In the case of GATATCAC, the binding signal with SIX6 [1] is 11.4 upbm affinity estimate (log intensity, higher = more binding, comparable within an allelic series); with SIX6 [2] it was 10.3 upbm affinity estimate (log intensity, higher = more binding, comparable within an allelic series); with SIX6 [3], 11.4 upbm affinity estimate (log intensity, higher = more binding, comparable within an allelic series); in the test with SIX6 [4], 9.67 upbm affinity estimate (log intensity, higher = more binding, comparable within an allelic series); in the test with SIX6 [5], 10.7 upbm affinity estimate (log intensity, higher = more binding, comparable within an allelic series); with SIX6 [6], 11.1 upbm affinity estimate (log intensity, higher = more binding, comparable within an allelic series). Besides, the binding signal is 10.3 upbm affinity estimate (log intensity, higher = more binding, comparable within an allelic series) with SIX6 [7]; 11.4 upbm affinity estimate (log intensity, higher = more binding, comparable within an allelic series) with SIX6 [8]; 11.2 upbm affinity estimate (log intensity, higher = more binding, comparable within an allelic series) with SIX6 [9]; 11.2 upbm affinity estimate (log intensity, higher = more binding, comparable within an allelic series) with SIX6 [10]; 11.1 upbm affinity estimate (log intensity, higher = more binding, comparable within an allelic series) in the test with SIX6 [11]; 11.1 upbm affinity estimate (log intensity, higher = more binding, comparable within an allelic series) in the test with SIX6 [12]. Besides, in the test with SIX6 [13], the binding signal is 11.1 upbm affinity estimate (log intensity, higher = more binding, comparable within an allelic series).

In the case of ATGGCCGC, the binding signal was 8.86 upbm affinity estimate (log intensity, higher = more binding, comparable within an allelic series) in the test with SIX6 [1]; 8.81 upbm affinity estimate (log intensity, higher = more binding, comparable within an allelic series) with SIX6 [2]; 8.75 upbm affinity estimate (log intensity, higher = more binding, comparable within an allelic series) in the test with SIX6 [3]; 8.94 upbm affinity estimate (log intensity, higher = more binding, comparable within an allelic series) with SIX6 [4]; 8.89 upbm affinity estimate (log intensity, higher = more binding, comparable within an allelic series) with SIX6 [5]; 8.74 upbm affinity estimate (log intensity, higher = more binding, comparable within an allelic series) with SIX6 [6]. Besides, the binding signal with SIX6 [7] is 8.82 upbm affinity estimate (log intensity, higher = more binding, comparable within an allelic series); in the test with SIX6 [8] it was 8.77 upbm affinity estimate (log intensity, higher = more binding, comparable within an allelic series); with SIX6 [9], 8.7 upbm affinity estimate (log intensity, higher = more binding, comparable within an allelic series); with SIX6 [10], 8.69 upbm affinity estimate (log intensity, higher = more binding, comparable within an allelic series); in the test with SIX6 [11] it was 8.93 upbm affinity estimate (log intensity, higher = more binding, comparable within an allelic series); with SIX6 [12] it was 8.75 upbm affinity estimate (log intensity, higher = more binding, comparable within an allelic series). The binding signal in the test with SIX6 [13] is 8.83 upbm affinity estimate (log intensity, higher = more binding, comparable within an allelic series).
